# Y pestis TopoI: Yersinia pestis topoisomerase I inhibitors, primary screen, biochemical, cleavage product accumulation, plate reader, single point | DNA topoisomerase I (Yersinia pestis CO92) | Y. pestis Topo-I cleavage product accumulation | activity, % at 10 µM | 0.064% of 360,000 active | AID 504884, 2011; in the data active = activity above about 50%, passing the limit was not always enough
# PrPC surface inh: inhibitors of human cell surface prion protein PrPC, primary screen, cell-based, TR-FRET | Major prion protein (Homo sapiens), P04156 | TR-FRET read-out | inhibition, % at 13.8 µM | 0.43% of 370,000 active | AID 720596, 2013; in the data active = inhibition above about 24%; also: 0% = median of the test wells and 100% = reference compound wells
# Vc quorum ag: inducers of Vibrio cholerae quorum light production without autoinducers, primary screen, BH1578 luxS cqsA deficient, single point | V. cholerae BH1578 lux reporter, luminescence, 6 h | activation, % at 18.7 µM | AID 588436, 2011 | 0.16% of 350,000 active; in the data active = activation mostly above about 9.7%, no sharp cut-off
# CCHFV vOTU inh: CCHFV vOTU protease inhibitors, primary screen, biochemical, Pep-AMC substrate, fluorescence | Crimean-Congo hemorrhagic fever virus L polyprotein viral ovarian tumor (vOTU) protease … | AID 651958, 2012 | inhibition, % at 11.5 µM | 0.55% of 370,000 active; in the data active = inhibition above about 30%; also: 0% = vehicle wells with enzyme and 100% = no enzyme wells
# Starred values were filed as active, the others as inactive; i = inactive; x = no result given; + = active, no number. This is a sample that favours compounds with a hit; in the whole collection about 1.1% have one here.
SMILES,Y pestis TopoI,PrPC surface inh,Vc quorum ag,CCHFV vOTU inh
CCc1ccc(Nc2nc(N)nc(CSc3nnnn3-c3ccccc3)n2)cc1,53*,-7,i,-2
CNC(=O)C[C@H]1C(=O)N(c2ccc(Br)cc2)C[C@@H]1CSC,3,2,-1,-10
O=Nc1c(O)n(Cc2ccccc2)c2ccccc12,-2,-13,81*,1
COc1ccc(CN(Cc2cccn2C)C(=O)c2cc3cc(OC)ccc3[nH]2)cc1,51*,-2,i,-3
C=CCOc1ccc(C=Nc2cccc(Cl)c2)c(O)c1,4,-2,0,5
Nc1nonc1-n1nnc(C(=O)N/N=C/c2cccc(O)c2)c1CN1CCCC1,-1,-9,31*,-6
COc1ccc(CNC(=O)CN(Cc2ccc(C)cc2)S(=O)(=O)c2ccc(Cl)cc2)cc1,52*,-6,0,-4
CCCC(C)NC(=O)Cc1ccccc1 (stereo not drawn),8,0,0,-7
COc1cc2c(cc1OC)C1=NC(=O)CN1C(SCc1ccc(C)cc1)=N2,82*,19,1,14
Cc1ccc2nc3c(cc2c1)c(NS(=O)(=O)c1ccccc1)nn3CC(C)C,-9,-4,0,-2
COc1cccc(/C=C(/C(=O)OCC(=O)NC2CCCC(C)C2C)c2ccccc2)c1 (stereo not drawn),60*,-4,-2,-3
CCC(C)Nc1cc(C)nc2ncnn12 (stereo not drawn),-3,3,0,6
Nc1ncnc2c1ncn2C1O[C@H](CO)[C@@H](O)[C@@H]1O (stereo partly drawn),-1,7,0,3
CCOC(=O)N1CCN(C2=C(NS(=O)(=O)c3ccccc3)C(=O)c3ccccc3C2=O)CC1,-11,-47,0,89*
CCCOc1ccc(C(=O)Nc2ccc(S(=O)(=O)N3C[C@@H]4C[C@@H](C3)c3cccc(=O)n3C4)cc2)cc1,67*,-10,0,-2
CCc1cccc(CC)c1NC(=O)C1SC(=Nc2ccccc2C)C(c2nc3ccccc3s2)=C1N (stereo not drawn),4,25*,0,1
Cn1c(N/N=C/c2cccs2)cc(=O)n(C)c1=O,1,2,33*,-2
CCSCCC(NC1=CC(=O)CC(C)(C)C1)C(=O)O (stereo not drawn),2,1,17*,-5
COc1ccc(Cc2nnc(SCC(=O)N(C)CC(=O)Nc3ccc(C)cc3)o2)cc1,26,-1,29*,7
O=C(Nc1ccc(S(=O)(=O)N2CCCCC2)cc1)c1ccc(CN2CCc3ccccc3C2)cc1,9,8,17*,-2
COc1ccc(N2C(=O)/C(=C/c3ccc(C)o3)C(=O)NC2=S)c(OC)c1,3,6,0,-8
Cc1c(C(=O)N2CC(C)OC(C)C2)[nH]c2ccc(Br)cc12 (stereo not drawn),-3,28*,i,13
O=C(Cc1ccccc1)Nc1ccc(N2CCOCC2)cc1,-6,-2,0,-7
O=C(c1ccc(NS(=O)(=O)c2ccc(F)cc2)cc1)N1CCOCC1,3,8,i,33*
O=C(COC(=O)c1cccc(O)c1)Nc1ccc(N2CCOCC2)cc1,-11,5,0,2
SMILES,Y pestis TopoI,PrPC surface inh,Vc quorum ag,CCHFV vOTU inh
Cc1ccc(C(=O)NNC2=NC(C)(C)Cc3ccccc32)cc1,2,5,i,0
O=C1c2ccccc2C(=O)c2cc(N3CCCCC3)ccc21,1,2,i,-9
Cc1cc(NCCN)nc2ccccc12,5,-8,-1,3
CCCOc1ccc(/C=C/c2[nH]c(=O)[nH]c(=O)c2[N+](=O)[O-])cc1OCC,-2,-5,-2,-5
O=C1C(Cl)=C(NCCCN2CCOCC2)C(=O)c2ccccc21,-8,-61,-2,17
CCOC(=O)c1c(/N=C/N(C)C)sc(C)c1C,7,6,i,0
O=C(c1ccco1)N1CCN(C(=O)c2snc3ccc(Cl)cc23)CC1,-3,-31,i,13
C[C@H]1CCC/C=C/[C@@H]2C[C@H](O)C[C@H]2[C@H](O)[C@H](S(=O)c2ccc(O)cc2)CC(=O)O1 (stereo partly drawn),-1,89*,i,-8
COC(=O)NC(Nc1sc2c(c1C(N)=O)CCCC2)(C(=O)OC)C(F)(F)F (stereo not drawn),-6,3,17*,-12
Cc1ccc(S(=O)(=O)NNC(=S)Nc2c(Cl)cccc2Cl)cc1,3,-4,-1,-12
CC(C)(C)c1ccc(S(=O)(=O)/N=C2\C=C(NS(=O)(=O)c3ccccc3)C(=O)c3ccccc32)cc1,5,3,0,54*
Nc1ccc(S(=O)(=O)c2cc(O)c3ccccc3c2O)cc1,-16,-14,i,71*
CCCCCCCCNS(=O)(=O)CCNCc1ccccc1OC,53*,1,0,18
CCc1ccc(OCc2n[nH]c(=S)n2C(C)CCCC(C)C)cc1 (stereo not drawn),63*,10,0,28
CCc1ccc(N2CC(C(=O)N(CC)CC(=O)Nc3c(F)cccc3F)CC2=O)cc1 (stereo not drawn),-11,3,1,-17
COc1ccc(C(=O)Nc2ccc(OC)c([N+](=O)[O-])c2)cc1Br,2,4,29*,9
CCCn1c(=O)c(C(=O)OCC)c(O)c2cc(Br)ccc21,-8,-4,0,-7
O=C(Nc1ccccc1N1CCCCC1)c1cccc(OC(F)F)c1,57*,-1,0,3
CC/C(=N\NC(=O)CNC(=O)/C=C/c1ccco1)c1ccccc1,-3,-5,17*,3
CCOC(=O)C1CCN(Cc2cccc(Oc3ccccc3)c2)CC1,66*,-6,-1,-3
NC(=O)Cn1c(S(=O)(=O)Cc2ccccc2)nc2ccccc21,3,-4,-1,7
CC(C)=NN1C(c2nonc2N)=NOC1(C)C,-5,4,i,-3
CCC(C)NCCOc1ccccc1C (stereo not drawn),2,-2,24*,-6
CC(Sc1ccc([N+](=O)[O-])cn1)C(=O)Nc1nccs1 (stereo not drawn),8,-32,i,9
CNC(=O)c1[nH]cnc1C(=O)N[C@@H](Cc1ccccc1)C(=O)OC(C)(C)C,7,0,1,-1
O=C(CSc1nnc(CNC(=O)c2cccs2)o1)NC1CCCCC1,5,7,15*,-1
Cc1ccc(-c2csc3ncnc(SCC(=O)O)c23)cc1,8,10,0,0

# From PubChem BioAssay
